PubChem BioAssay (NCATS)
Results filed as inconclusive are left out. Activity calls are given as the source filed them. Calls come from the whole dose curve; tested in HEK293 reporter line.
% is set by controls: 0 for no effect and ±100 for the full control effect; potency is the fitted concentration of half-maximal effect.

Experiment: qHTS for Inhibitors of the Functional Ribonucleoprotein Complex (vRNP) of Lymphocytic Choriomeningitis Arenaviruses (LCMV): Viability assay - alamar blue signal for LCMV Primary Screen (AID 1347085); note: nearly all actives have a fitted effect of over 80% in size
Details: alamar blue viability counter-screen, LCMV vRNP screen cells; series mostly up to 57.5 µM; activity change, negative = lower viability: at the top concentration
In the case of `C=C1C[C@@]23CC4C5[C@@]6(C)C[C@H](O)C[C@@]57C2[C@H](O)[C@@H]1[C@H](O)[C@H]3[C@H]7N4C6`, the “activity change, negative = lower viability” value is reported as -0.312% (inactive).
In the case of `CCOC(=O)/C=C/c1ccccc1`, the “activity change, negative = lower viability” value is reported as 8.35% [at 115 µM] (inactive).
With `O=C1CCC[C@H]2[C@H]3CCCN4CCCC(=CN12)[C@@H]34` the “activity change, negative = lower viability” value was 1.9% (inactive).
With `COc1cc2c(c(OC)c1OC)-c1c(cc3c(c1OC)OCO3)[C@@H](OC(C)=O)[C@H](C)[C@H](C)C2` the “activity change, negative = lower viability” value was -0.613% (inactive).
For `C[C@@H](Cc1cc2c(c(C(N)=O)c1)N(CCCO)CC2)NCCOc1ccccc1OCC(F)(F)F`, the “activity change, negative = lower viability” value was -15.8% (inactive).
For `CCCCCCCC/C=C/CCCOC(C)=O`, the “activity change, negative = lower viability” value was -2.43% [at 115 µM] (inactive).
In the case of `CC(=O)OC1c2c(ccc3ccc(=O)oc23)OC(C)(C)C1OC(=O)CC(C)C` (centres undefined), the “activity change, negative = lower viability” value is reported as 1.87% (inactive).
For `C=C1C[C@H](O[C@@H]2O[C@H](CO)[C@@H](O)[C@H](O)[C@H]2O)[C@@H]2[C@H](OC(=O)[C@H]2C)[C@H]2[C@H](C)[C@@H](O)C[C@@H]12`, the “activity change, negative = lower viability” value was 0.885% (inactive).
In the case of `N[C@H](C(=O)O)c1ccc(O)c(C(=O)O)c1`, the “activity change, negative = lower viability” value is reported as 20.9% (inactive).
For `C=C1CCC2C(C)(C)[C@@H](O)CC[C@@]2(C)[C@@H]1COc1ccc2ccc(=O)oc2c1` (some centres undefined), the “activity change, negative = lower viability” value was 1.34% (inactive).
With `COc1ccc(C(=O)OC2CC3CCC(C2)[N+]3(C)[O-])cc1OC` (centres undefined) the “activity change, negative = lower viability” value was -3.33% (inactive).
In the case of `Cc1c(O)c2ccccc2oc1=O`, the “activity change, negative = lower viability” value is reported as 0.298% (inactive).
With `CC(=O)OCC1=C(C(=O)O)N2C(=O)[C@@H](NC(=O)Cc3ccccc3)[C@H]2SC1` the “activity change, negative = lower viability” value was 14.5% (inactive).
With `CCOC(=O)Cc1ccccc1` the “activity change, negative = lower viability” value was -133% [at 115 µM] (inactive).
For `COC1CC(C)C(OC)c2cc(O)cc(c2O)NC(=O)C(C)=CC=CC(C)C(OC(N)=O)C(C)=CC(C)C1OC` (centres undefined), the “activity change, negative = lower viability” value was 3.93% (inactive).
In the case of `COC(=O)c1ccccc1-n1c(C)nc2ccccc2c1=O`, the “activity change, negative = lower viability” value is reported as -2.62% (inactive).
For `C[C@]12CCC3C(CC[C@H]4C[C@H](O)CC[C@]34C)C1C[C@H](O)[C@@H]2O` (some centres undefined), the “activity change, negative = lower viability” value was -9.25% (inactive).
For `O=Cc1ccc(O)cc1O`, the “activity change, negative = lower viability” value was 1.2% (inactive).
In the case of `CS[C@H]1SC[C@@H]2C(=O)N(C)[C@H](C(C)C)C(=O)OC[C@H](NC(=O)c3cnc4ccccc4n3)C(=O)N[C@H](C)C(=O)N(C)[C@@H]1C(=O)N(C)[C@H](C(C)C)C(=O)OC[C@H](NC(=O)c1cnc3ccccc3n1)C(=O)N[C@H](C)C(=O)N2C`, the Potency is reported as 6.1 nM (active).
For `COc1cc(C(=O)OC2CC3CCC2(C)C3(C)C)ccc1OC(C)=O` (centres undefined), the “activity change, negative = lower viability” value was 17.8% (inactive).
For `CCCCC[C@H](O)/C=C/[C@H]1OC(O)C[C@H](O)[C@@H]1C/C=C\CC(=O)O` (some centres undefined), the activity change, negative = lower viability was -0.195% [at 0.757 µM] (inactive).
For `CC1=C2C(=O)OC(c3ccoc3)C2(C)CCC1` (centres undefined), the “activity change, negative = lower viability” value was 2.78% (inactive).
For `COc1c2ccc(OCC/C(C)=C/C(=O)C=C(C)C)cc2nc2occc12`, the “activity change, negative = lower viability” value was 3.46% (inactive).
With `c1ccc2nc(-c3ccc4c(c3)OCO4)ccc2c1` the “activity change, negative = lower viability” value was 0.425% (inactive).
With `COc1cc(OC)c2ccc(=O)oc2c1` the Potency was “inactive”.
In the case of `CC(=O)O`, the “activity change, negative = lower viability” value is reported as 8.07% (inactive).
For `CC(=O)O[C@@H]1[C@H](OC(=O)CC(C)C)c2c(ccc3ccc(=O)oc23)OC1(C)C`, the “activity change, negative = lower viability” value was -13% (inactive).
In the case of `Cc1[nH]c(C=C2C(=O)Nc3ccc(S(=O)(=O)Cc4c(Cl)cccc4Cl)cc32)c(C)c1C(=O)N1CCC[C@H]1CN1CCCC1`, the “activity change, negative = lower viability” value is reported as -1.29% (inactive).
With `CC(=O)Oc1ccc2c(C)cc(=O)oc2c1` the “activity change, negative = lower viability” value was -7.2% (inactive).
With `O=C(/C=C/c1ccc(O)cc1)OC[C@H]1O[C@@H](Oc2c(-c3ccc(O)cc3)oc3cc(O)cc(O)c3c2=O)[C@H](O)[C@@H](O)[C@@H]1O` the “activity change, negative = lower viability” value was 2.4% [at 24.7 µM] (inactive).
In the case of `CC[C@H](C)C(=O)N[C@H]1CCCN1C(=O)/C=C/c1ccccc1`, the “activity change, negative = lower viability” value is reported as 0.0133% (inactive).
For `N#CC(=C1Nc2ccccc2S1)c1ccnc(OCc2ccc(CN3CCOCC3)cc2)n1`, the Potency was 1930 nM (active).
For `COc1cc(C(=O)O[C@@H]2CC3CC[C@]2(C)C3(C)C)ccc1O`, the “activity change, negative = lower viability” value was 8.68% (inactive).
In the case of `Cn1c2ccccc2c2c3c(c4c5ccccc5n(CCC#N)c4c21)CNC3=O`, the Potency is reported as 3850 nM (active).
With `C[C@]12C=CC(=O)C=C1CC[C@@H]1[C@@H]2[C@@H](O)C[C@@]2(C)[C@@H]1CC[C@]2(O)C(=O)CO` the “activity change, negative = lower viability” value was -11.4% (inactive).
With `C=CCc1c(OC)ccc2ccc(=O)oc12` the “activity change, negative = lower viability” value was 1.47% (inactive).
In the case of `C=CC(C)(CCC=C(C)C)OC(=O)c1ccccc1` (centres undefined), the “activity change, negative = lower viability” value is reported as 18.4% [at 115 µM] (inactive).
In the case of `COc1cc2c(=O)c(-c3ccc(O)cc3)coc2cc1OC1OC(CO)C(O)C(O)C1O` (centres undefined), the “activity change, negative = lower viability” value is reported as -0.789% (inactive).
With `O=c1cc(-c2ccc(O)cc2)oc2c([C@@H]3O[C@H](CO)[C@@H](O)[C@H](O)[C@H]3O)c(O)c([C@@H]3O[C@H](CO)[C@@H](O)[C@H](O)[C@H]3O)c(O)c12` the “activity change, negative = lower viability” value was -0.716% (inactive).
